Assay outcomes from PubChem BioAssay.
A selection: hits, their analogues and other compounds. The true share with any hit is near 10%.
HPGD block – inhibitors of human 15-hydroxyprostaglandin dehydrogenase (HPGD) | P15428 | purified HPGD, NADH fluorescence kinetic, PGE2 substrate | Potency, µM, for the others: at the top dose activity change, negative = inhibition, most hits filed as inhibitors | 150,000 tested, 4.3% active | AID 894; note: potency is the fitted concentration of half-maximal effect
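NADH formation kinetics: reaction with 30 uM PGE2 and 1 mM NAD+ (final), 20 nM enzyme, Tris-HCl pH 8 with Tween 20, after 15 min compound preincubation at room temperature. Fluorescence change, last versus first of five reads.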
ALDH1A1 inh – ALDH1A1 (human) enzyme inhibition | P00352 | Purified ALDH1A1, NADH fluorescence, propionaldehyde substrate | Potency, µM (series often up to 75.3 µM), without a hit: at the top dose activity, negative = inhibition, hits mostly inhibitors | 220,000 tested, 7.3% active | AID 1030;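 note: potency is the fitted concentration of half-maximal effect; plate controls were no enzyme wells and a reference inhibitor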
Target sequence (P00352 whole entry, looked up): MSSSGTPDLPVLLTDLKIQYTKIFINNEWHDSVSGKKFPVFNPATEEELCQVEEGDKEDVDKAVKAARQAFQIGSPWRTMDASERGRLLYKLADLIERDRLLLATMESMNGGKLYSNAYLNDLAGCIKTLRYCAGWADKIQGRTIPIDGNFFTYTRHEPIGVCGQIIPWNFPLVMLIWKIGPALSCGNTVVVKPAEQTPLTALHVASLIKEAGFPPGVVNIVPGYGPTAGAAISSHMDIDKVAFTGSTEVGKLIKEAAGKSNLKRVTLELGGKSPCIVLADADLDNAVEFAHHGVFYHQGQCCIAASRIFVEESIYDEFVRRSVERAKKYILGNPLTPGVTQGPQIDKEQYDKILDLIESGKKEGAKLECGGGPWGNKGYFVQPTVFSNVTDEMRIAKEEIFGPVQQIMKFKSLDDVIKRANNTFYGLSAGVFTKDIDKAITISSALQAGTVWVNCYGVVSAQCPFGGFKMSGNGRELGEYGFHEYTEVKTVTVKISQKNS
PNC inhibitor – blocks assembly of the perinucleolar compartment; 140,000 tested, 3.1% active; activity change (PNC), negative = inhibition, % at 10 µM; PC3M PTB-GFP, PNC prevalence imaging, 16 h; stronger effect = lower value; AID 2417;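 active = readout at or below -70, meaning at least 70% loss of cells showing the perinucleolar compartment, a nuclear body marking cancer cells; inconclusive = readout between -30 and a set limit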;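 note: plate controls were DMSO wells for no effect and camptothecin positive control wells for full effect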
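Read-out is percentage of cells bearing a perinucleolar compartment, from automated 20x imaging of fixed, Hoechst-stained PC3M PTB-GFP cells. Cells were seeded 4 h, then exposed 16 h to compound (23 nl of library stock) in duplicate plates.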
LMNA splice mod – LMNA splicing modulation; AID 1487; 200,000 tested, 0.01% active; HeLa LMNA splicing GFP/RFP minigene ratio, 48 h; Potency, µM (top dose mostly 46.1 µM), for the others: at the top dose ratio change, negative = inhibition, hits mostly inhibitors; active = well fitted inhibition curve with a large enough effect in the signal ratio, with a control signal flat, not every such curve was filed as active; inconclusive = small, poorly fitted or top-dose-only effect, or effect the other way, or a change in a side signal; the % refers to the signal ratio; note: potency is the fitted concentration of half-maximal effect
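Read-out is the ratio of GFP to DsRed2 object intensity, acquired by 488 nm laser-scanning cytometry on HeLa lamin A-EGFP minigene reporter cells. Compound incubation 48 hrs at 37 °C in Opti-MEM with 2% FBS; DMSO 0.5% final.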
Luc counter – blocks Kinase-Glo luciferase, a counter-screen artifact | Kinase-Glo luciferase, ATP luminescence, 8 min | Potency, µM (highest dose often 38.3 µM), for inactives: at the highest dose activity change, negative = inhibition, most hits filed as inhibitors | 200,000 tested, 0.28% active | AID 1379; active = well fitted inhibition curve with a large enough effect; inconclusive = small, poorly fitted or top-dose-only effect; note: potency is the fitted concentration of half-maximal effect; nearly all actives have a fitted effect of over 60% in size
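Substrate mix (final 50 mM imidazole pH 7.2, 50 mM KCl, 7 mM MgCl2, 10 uM ATP, 0.01% Tween 20, 0.05% BSA) plus pin-tool compound, then Kinase-Glo detection mix; 8 min ambient, luminescence read.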
* = called active by the depositor; ? = inconclusive; nt = no result given; [ ] = dose if it differs, or a comment. Unless noted, calls come from the whole dose curve; as a rule, active = well fitted inhibition curve with a large enough effect (not every such curve was filed as active); inconclusive = small, poorly fitted or top-dose-only effect, or another doubt; inactive = no such curve, though single readings can be large or run the other way. Unless noted, % is set by controls: 0 for no effect and ±100 for the full control effect.

SMILES	HPGD block	ALDH1A1 inh	PNC inhibitor	LMNA splice mod	Luc counter
C=CCN1C(=O)C(CC(=O)Nc2ccccc2)N(Cc2ccccn2)C1=S (centres undefined)	nt	3.6%	nt	nt	9.4%
CCn1c(C)cc(=S)c2ccccc21	-4.7%	3.98µM*	-28.1	-9.6%	-21.7%
CCCCCCSc1nsc(NC(=O)CCC)n1	nt	-3.5%	nt	nt	-2.7%
CCN(C(=O)COC(=O)CNC(=O)c1ccc(C)c(C)c1)C1CCS(=O)(=O)C1 (centres undefined)	-12.1%	25.1µM*	-121.5*	-8.5%	-5.1%
O=C(CCNc1ccc(F)cc1)c1cccc([N+](=O)[O-])c1	4.2%	0.224µM*	13.7	-18.9%	10.1%
O=C1C(c2ccc(F)cc2)N(Cc2ccccc2Cl)C(=O)CN1C1CCCCC1 (centres undefined)	nt	nt	nt	-9.4%[46 µM]	nt
C/C(Cn1nnc([N+](=O)[O-])n1)=N\NC(=O)c1ccc(Cl)c(Cl)c1	-8.0%	28.2µM*	14.9	?	9.1%
NC(=O)c1ccccc1N/C=C/C(=O)c1cccs1	-4.5%	?	-93.8*	-5.1%	?
CCCCc1cc2c(cn1)=C(OC(=O)C1CCCC1)C(C)(OC(=O)CC)C(=O)C=2 (centres undefined)	-3.3%	?	nt	?	-4.4%[7.66 µM]
Clc1ccc(C2=NNC(=NCc3ccccc3)SC2)cc1	nt	10µM*	nt	nt	1.0%
O=C(COC(=O)CN1C(=O)C2CCCCC2C1=O)NC1CCS(=O)(=O)C1 (centres undefined)	-8.8%	-2.5%	68.2	-2.9%	-1.5%
Cc1cc(C)c(C#N)c(SCCS(=O)(=O)Cc2ccc(Cl)cc2)n1	-17.1%	5.01µM*	?	-0.6%	-6.4%
Cc1ccc(-c2cc(C(=O)N/N=C/C=C/c3ccccc3)n[nH]2)s1	31.6µM*	?	-10.9	?	0.1%
O=C(NNC1=C(C(=O)C(F)(F)F)CCC1)c1ccccc1O	-21.8%	-2.3%	?	-24.4%	-4.5%
O=C(CSCc1ccccc1)Nc1ccc(F)cc1F	nt	23.8µM*	nt	nt	1.2%
CCc1ccc(NS(=O)(=O)c2ccc(C(=O)N(C)C)s2)cc1	nt	nt	nt	15.7%[46 µM]	nt
O=C(/C=C/c1ccc(Br)cc1)c1ccc(NC2=NCCCS2)cc1	8.91µM*	11.7%	-93.0*	?	-10.6%
Cc1csc(SCC(=O)Nc2cccc(S(=O)(=O)N3CCCC3)c2)n1	-0.8%	25.1µM*	-23.5	-11.8%	-0.2%
COc1cc(NC(=S)NC(=O)c2ccc(C(C)(C)C)cc2)ccc1NC(=O)c1cccs1	-8.8%	11.9µM*	-115.1*	?	0.9%
O=[N+]([O-])c1cc(-c2cnc3ccccc3n2)ccc1Oc1ccc(Br)cc1	-4.9%	-10.5%	-106.0*	8.2%	3.7%
COc1ccc2sc3ccccc3c(=O)c2c1OC	6.31µM*	-4.3%	-18.8	-1.0%	-7.2%
COC(=O)c1ccc(NC(=O)C2C3C=CC(O3)C2C(=O)O)cc1 (centres undefined)	-17.7%	4.47µM*	-27.9	-8.3%	-1.0%
Nc1ccc(C(=O)N2CCCC2)cc1	28.2µM*	-5.9%	?	0.1%	-0.7%
COc1cc(/C=N/NC(=O)c2ccc(-c3ccccc3)cc2)cc(OC)c1OC	?	?	28.8	?	0.2%
O=C(c1ccco1)[C@@H]1[C@@H]2C(=O)N(c3ccc(F)cc3)C(=O)[C@@H]2C2c3ccccc3C=CN21 (some centres undefined)	31.6µM*	12.6µM*	1.3	2.3%	-11.6%
SMILES	HPGD block	ALDH1A1 inh	PNC inhibitor	LMNA splice mod	Luc counter
C/C(=C\CNc1ncnc2c1ncn2[C@@H]1O[C@H](CO)[C@@H](O)[C@H]1O)CO	-13.4%	-9.0%	nt	nt	-1.2%[39.9 µM]
O=C(c1cccc(F)c1)N1CCC2(CC1)CCN(c1ccccn1)CC2	?	?	nt	nt	-2.1%
COc1ccc(-n2ncc3c(=O)n(Cc4c(F)cccc4Cl)cnc32)cc1	nt	28.2µM*	nt	nt	1.4%
Cc1ccc(C(=O)CC(=O)c2cccc(F)c2)c(O)c1	14.1µM*	-4.2%	6.8	?	-1.0%
CN(CCc1ccccn1)C(=O)c1nn2c(C(F)(F)F)cc(-c3ccco3)nc2c1Cl	-19.1%	25.1µM*	14.1	28.5%	2.3%
COc1ccc(NC(=O)CN2CCN(Cc3ccc(F)cc3)S2(=O)=O)cc1Cl	nt	nt	nt	-11.8%[46 µM]	nt
C=CCC(C)(O)C(=O)OCC (centres undefined)	-6.5%	-15.6%	nt	nt	0.5%
COc1ccc(CNC(=O)c2ccc(N3CCOCC3)c([N+](=O)[O-])c2)cc1	nt	2.8%	nt	nt	-0.4%
